Results on 53 compounds are retold here after PubChem BioAssay AID686979 (National Center for Advancing Translational Sciences (NCATS), 2013).

Molecules are shown by their SMILES. Screen size: about 420,000 compounds; about 50,000 (12%) were called active. About 26% were inconclusive and are not listed. For the sample, actives were picked, then their nearest neighbours and some compounds at random. Values without a mark were called inactive. Calls come from the whole dose curve; as a rule, active = well fitted inhibition curve with a large enough effect; inconclusive = small, poorly fitted or top-dose-only effect; inactive = flat fitted curve, though single readings scatter.
% is set by controls: 0 for no effect and ±100 for the full control effect; potency is the fitted concentration of half-maximal effect.

This experiment can be described thus: qHTS for Inhibitors of human tyrosyl-DNA phosphodiesterase 1 (TDP1): qHTS in cells in presence of CPT. Note: nearly all actives have a fitted effect of over 55% in size. The following applies: chicken DT40 Tdp1-/-;hTDP1 cells + 20 nM CPT, ATP luminescence, 48 h; series mostly up to 46.2 µM; activity change, negative = growth inhibition: at the top concentration. A digest of the protocol: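 Chicken DT40 Tdp1-/- cells stably complemented with human TDP1 were seeded at 400 cells/well in medium containing 20 nM camptothecin, exposed to pin-transferred compounds, and grown at 37 °C for at least 48 hr. Viability was read as ATP luminescence.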
Take `CCn1cc2nc(SCc3cccc(F)c3)n(CCc3ccccc3)c(=O)c2n1`: the Potency is 16.4 µM (active).

Consider `CCC(=O)N1CCc2cc(S(=O)(=O)NCCC(=O)Nc3cccc(C)c3C)ccc21`, for which the “activity change, negative = growth inhibition” value is -22.6%.

Turning to `O=C(Nc1cccc(S(=O)(=O)Nc2ccc(Cl)cc2)c1)c1ccc2c(c1)OCCO2`, the Potency is 13 µM (active).

For the compound `Cc1cc(C)c2nc(SCC(=O)N(C)C3CCS(=O)(=O)C3)cc(C)c2c1` (stereo not drawn), the Potency is 23.1 µM (active).

Take `CC(C)(C)n1nnnc1C(c1ccc(F)cc1)N1CCN(Cc2ccc3c(c2)OCO3)CC1` (stereo not drawn): the “activity change, negative = growth inhibition” value is -17.6%.

Take `O=C(OCc1cc(=O)n2nc(C3CC3)sc2n1)c1ccccc1Cl`: the “activity change, negative = growth inhibition” value is -26.1%.

Regarding `CC(=O)Oc1ccc2c(c1)C(=O)c1ccccc1C2=O`, the “activity change, negative = growth inhibition” value is -4.67%.

Consider `Cc1cc[n+](C2CCCCC2)cc1`, for which the Potency was 15.8 µM (active).

Take `Cc1ccc(S(=O)(=O)CCC(=O)OCC(=O)NCCc2ccc(S(N)(=O)=O)cc2)cc1`: the “activity change, negative = growth inhibition” value was 2.06%.

Take `CC(=O)Nc1ccc(-c2nc3ccccc3o2)cc1`: the “activity change, negative = growth inhibition” value was 12%.

For `COc1ccc(-c2[nH][nH]c(=O)c2NC(=O)c2ccc([N+](=O)[O-])cc2)cc1`, the “activity change, negative = growth inhibition” value was 1.08%.

Take `CCn1cc(CCC(=O)NCc2ccc(F)cc2)c2ccccc21`: the Potency is 16.4 µM (active).

Consider `Cc1cc(C(=O)NC2CCN(Cc3ccccc3)CC2)n[nH]1`, for which the “activity change, negative = growth inhibition” value was 1.51%.

As to `Cc1cc(C)c(S(=O)(=O)c2ccccc2)c(OC(=O)c2c(F)cccc2Cl)n1`, the “activity change, negative = growth inhibition” value was -13.3%.

On to `O=C(CSc1ncnc2scc(-c3ccccc3)c12)NCc1ccc2c(c1)OCO2`, for which the “activity change, negative = growth inhibition” value was -4.93%.

As for `Cc1cc(C)nc(Nc2cc([N+](=O)[O-])ccc2C)n1`, the “activity change, negative = growth inhibition” value is 8.55%.

Consider `Cc1ccc(S(=O)(=O)N(CC(=O)NCc2ccco2)c2ccccc2C)cc1`, for which the “activity change, negative = growth inhibition” value was -7.69%.

Regarding `CCOC(=O)C1CCN(c2ncnc3c2c(-c2ccccc2)cn3-c2cccc(C)c2)CC1`, the Potency was 18.4 µM (active).

Take `C#CCN(N(C)c1ncc(C(F)(F)F)cc1Cl)S(=O)(=O)c1ccc2ccccc2c1`: the “activity change, negative = growth inhibition” value was -15.9%.

Turning to `O=C(CN1C(=O)CSC1=O)N1CCCC(Nc2ccc(F)cc2)C1` (stereo not drawn), the “activity change, negative = growth inhibition” value was 0.241%.

In the case of `O=C(CCc1ccccc1)Nc1nn[nH]n1`, the “activity change, negative = growth inhibition” value was 1.24%.

Consider `Cc1nn(C)c(C)c1NS(=O)(=O)c1ccc(OC(F)(F)F)cc1`, for which the Potency was 23.1 µM (active).

`O=C(Nc1ccccc1Cl)O/N=C(/c1ccccc1)c1ccccn1`: the “activity change, negative = growth inhibition” value was 4.12%.

Regarding `CCOc1ccc(N2C(=O)Nc3ccccc3C2(O)C(=O)NCc2ccco2)cc1` (stereo not drawn), the “activity change, negative = growth inhibition” value was -10.1%.

As to `C#CCNC(=O)C[C@@H]1C[C@@]2(C(=O)OCC)CCCC=C2N(Cc2ccco2)C1=O`, the “activity change, negative = growth inhibition” value was -5.49%.

For `O=S(=O)(Nc1cccc(-n2cnnn2)c1)c1cnc(Cl)c(Cl)c1`, the “activity change, negative = growth inhibition” value was -19.4%.

`NNc1nnc(Cc2ccncc2)c2ccccc12`: the “activity change, negative = growth inhibition” value is -16.8%.

For `O=C(COC(=O)/C=C/c1ccc(OC(F)F)cc1)NC1CCCCC1`, the “activity change, negative = growth inhibition” value is 0.0698%.

`COC(=O)Cc1cnc(NC(=O)CSc2nc(C(C)C)cc(=O)[nH]2)s1`: the “activity change, negative = growth inhibition” value is 13.8%.

Take `Cc1noc(C)c1S(=O)(=O)N(C)Cc1ccccc1`: the “activity change, negative = growth inhibition” value was -6.12%.

For `COCCNc1ccc(-c2n[nH]c(=O)c3ccccc23)cc1[N+](=O)[O-]`, the Potency is 14.6 µM (active).

For the compound `COc1cc(CN(C(=O)c2ccccc2Br)c2ccccn2)cc(OC)c1OC`, the Potency was 18.4 µM (active).

As for `CC(CC(=O)O)C(=O)c1ccc(Cl)c([N+](=O)[O-])c1` (stereo not drawn), the “activity change, negative = growth inhibition” value was -1.52%.

`CSc1nc(-c2ccccc2Cl)nc2c1Cc1c(CO)cnc(C)c1O2`: the Potency is 14.6 µM (active).

In the case of `O=c1[nH]c2cccnc2n1-c1ccc([N+](=O)[O-])cc1`, the “activity change, negative = growth inhibition” value was -6.6%.

Take `O=S1(=O)CCN(Cc2ccccc2)CC1`: the “activity change, negative = growth inhibition” value is -3.67%.

`O=C(O)c1cccc(N=NN2CCCCCC2)c1`: the “activity change, negative = growth inhibition” value was 6.37%.

With `CCOc1ccc(OCCSc2nc3ccccc3n2CC(=O)O)cc1`, the “activity change, negative = growth inhibition” value is -13.1%.

On to `COC(=O)c1sccc1NC(=O)c1cc(OC)c(OC)c(OC)c1`, for which the Potency result is “inactive”.

For `CC1CC(C)CN(C(=O)CCNC(=O)Cn2cnc3ccccc3c2=O)C1` (stereo not drawn), the “activity change, negative = growth inhibition” value is 26.5%.

Turning to `COc1cccc2cc(-c3nc(Cl)c4c5c(sc4n3)CC(C)CC5)c(=O)oc12` (stereo not drawn), the “activity change, negative = growth inhibition” value is 7.42%.

Regarding `O=C1CC(c2ccccc2)=NN1c1ccc([N+](=O)[O-])cc1`, the Potency was 16.4 µM (active).

Regarding `Nc1[nH][nH]c(=O)c1N=Nc1ccc2c(c1)OCO2`, the “activity change, negative = growth inhibition” value was -26.6%.

Regarding `O=C(CCC(=O)N/N=C/c1ccc(Br)o1)N/N=C/c1ccc(Br)o1`, the “activity change, negative = growth inhibition” value is -1.67%.

Consider `CN(C)/C=C(/C(=O)c1ccccc1)S(=O)(=O)c1ccc(Cl)cc1`, for which the “activity change, negative = growth inhibition” value is 0.918%.

With `Cc1csc(NC(=O)c2ccc(C)s2)n1`, the “activity change, negative = growth inhibition” value was -0.098%.

With `COc1cc(/C=C2\CCCc3c2nc2ccccc2c3C(=O)O)cc(Cl)c1O`, the “activity change, negative = growth inhibition” value is 5.4%.

With `Cc1ccc(S(=O)(=O)CC(=O)NC(C)c2ccccc2)cc1` (stereo not drawn), the “activity change, negative = growth inhibition” value was 8.16%.

In the case of `COc1ccc(C(=S)Nc2ccccc2)cc1`, the “activity change, negative = growth inhibition” value was -2.36%.

For `CC[C@]12c3[nH]c4ccc(Cl)cc4c3CCN1C(=O)[C@@H](CC(=O)NCCCOC)C[C@@H]2C(=O)N1CCN(C(=O)C2CC2)CC1`, the “activity change, negative = growth inhibition” value was -25.7%.

Consider `CCOc1ccccc1/C=N/NC(=O)CNC(=O)COc1ccccc1`, for which the “activity change, negative = growth inhibition” value is 17.2%.

As for `O=C(c1ccco1)N1CCN(c2cccc(Cl)c2)CC1`, the “activity change, negative = growth inhibition” value is -25.2%.

In the case of `Cc1c(NC(=O)c2coc(=O)c(Br)c2)c(=O)n(-c2ccccc2)n1C`, the Potency is 2.59 µM (active).
